# BoNT A protease: blocks Botulinum neurotoxin A light chain protease; multiplex microsphere protease substrate cleavage, flow cytometry; inhibition, % at 10 µM; actives 0.17% (n = 360,000); AID 588499; note: plate controls were buffer without enzyme for full effect and enzyme alone for no effect
# BoNT-F LC inh: blocks Botulinum neurotoxin F light chain protease. Multiplex microsphere protease cleavage assay, flow cytometry. inhibition, % at 10 µM. actives 0.22% (n = 360,000). AID 588497; in the data active = inhibition above about 35%, passing the limit was not always enough; inconclusive = no clear call, values can overlap the other calls; note: plate controls were buffer without enzyme for full effect and enzyme alone for no effect
# Anthrax LF prot: anthrax lethal factor protease inhibition. multiplex microsphere protease cleavage assay, LF. inhibition, % at 10 µM. actives 0.12% (n = 360,000). AID 588501. P15917; note: plate controls were buffer without enzyme for full effect and enzyme alone for no effect
# Autofluor counter: compound fluorescence in toxin protease inhibitor counterscreen. compound autofluorescence counterscreen, microsphere flow cytometry; stronger effect = higher value. fluorescence intensity (no concentration beside the values). actives 3.1% (n = 360,000). AID 624483; in the data active = fluorescence intensity above about 16000; inconclusive = no clear call, values can overlap the other calls
# The depositor's hits bear a star; ? = inconclusive. In the library only some 3.5% were active in any assay of this set; here they are far more common. Cut-off read from the data, not from the text of the source, unless noted: active = inhibition above about 30%; inconclusive = no clear call, values can overlap the other calls; inactive = below that.
SMILES,BoNT A protease,BoNT-F LC inh,Anthrax LF prot,Autofluor counter
CCN(CC(=O)Nc1c(F)cccc1F)C(=O)CCNC(=O)c1ccco1,3,-7,-3,4792
CC(OC(=O)c1ccc([N+](=O)[O-])o1)C(=O)Nc1nc(-c2ccc(F)c(F)c2)cs1 (stereo not given),0,0,0,4692
Cc1nn(Cc2ccc(Cl)cc2Cl)c(C)c1NC(=O)CCl,?,4,0,19112*
O=C(c1ccc(F)cc1)C1CCN(C(=O)NCc2ccccc2)CC1,-1,-1,0,24106*
CCCCn1c(NC(=O)c2ccccc2Cl)c(C#N)c2nc3ccccc3nc21,10,-30,-2,3734
O=C(Cc1ccccc1)Nc1c2c(nn1-c1cccc(Cl)c1)CS(=O)(=O)C2,8,9,1,20201*
Cc1ccc(C)c(NC(=O)CCC(=O)NNS(=O)(=O)c2ccc(Cl)cc2)c1,2,-4,-5,8510
CN(C)c1cccc(NC(=O)CCc2ccccc2)c1,12,75*,25,7865
Cc1cccc(-c2nc(CS(=O)CC(=O)NCCCSC3CCCCC3)c(C)o2)c1 (stereo not given),?,-2,-3,20646*
O=C(c1ccncc1)N(Cc1ccco1)Cc1cc2ccccc2[nH]c1=O,2,2,0,22113*
CCN1CCN(C(=O)c2cn(CCOC)c(=O)c3c2c2ccccc2n3C)CC1,4,5,-8,21067*
CC1(C)CC(=O)c2c(nn(-c3ccccc3)c2-c2ccncc2)C1,?,-3,1,22472*
CN1C(=O)CC(c2ccco2)Sc2ccccc21 (stereo not given),-4,-3,1,21771*
CCN(CC)C(=O)c1ccc(N2C(=O)C3CC=C(Cl)CC3C2=O)cc1 (stereo not given),2,6,0,9057
Cc1ccc(S(=O)(=O)c2c(N)n(/N=C/c3ccco3)c3nc4ccccc4nc23)cc1C,1,0,-5,2315
Cc1cc(C)n(C/C=C/Cn2nc(C)cc2C)n1,?,-2,0,20615*
COc1ccccc1N1CCN(CCC(=O)Nc2cccc(Cl)c2)CC1,1,-33,-8,2561
CCOC(=O)c1oc2ccccc2c1NC(=O)c1cccc(OC)c1OC,2,1,-2,18642*
COc1ccc(Br)cc1C(=O)Nc1ccccc1N1CCCC1,-2,-14,-1,6629
C=CCn1c(SCC(=O)O)nnc1-c1ccccc1,0,0,-6,22122*
CC(=O)c1cccc(OCC(=O)N(CCC2=CCCCC2)c2c(N)n(Cc3ccccc3)c(=O)[nH]c2=O)c1,0,-1,0,3823
CCOc1cc(-c2nc(-c3ccc(C)nc3OC)no2)cc(OCC)c1OCC,0,-3,-7,5845
O=c1cc(-c2ccccc2)[nH]c2[nH]n(-c3ccccc3)c(=O)c12,-2,-3,0,17478*
NS(=O)(=O)c1ccc(NC(=O)c2ccc(S(=O)(=O)N3CCc4ccccc43)cc2)cc1,0,2,0,2543
COc1ccc2ccccc2c1CN1CCN(C)CC1,?,7,-17,19346*
SMILES,BoNT A protease,BoNT-F LC inh,Anthrax LF prot,Autofluor counter
COc1ccc(Cc2nnc(SCC(=O)NC3(C#N)CCCCC3)n2N)cc1,4,?,?,4623
Fc1ccccc1CSc1nnc(-c2cccnc2)o1,0,4,0,6879
CCN(CC)C(=O)c1cccc(-c2ccc(OC)cc2)c1,1,0,-1,21818*
O=C1CCC/C1=C/Nc1ccc2c(c1)OCO2,2,-9,-8,8737
O=S(=O)(NC(=S)c1ccccc1)c1ccc(F)cc1,-3,-20,-5,3590
CN(C)CCOc1ncnc2c1oc1ccccc12,3,3,0,18425*
COC(=O)Cc1cc(=O)n2[nH]c(C)cc2n1,0,-3,0,4680
O=C(CSc1ncccn1)Nc1ccccc1,?,2,3,20507*
CCc1c(C(=O)NCc2ccc3c(c2)OCO3)[nH]c(C)c1C(C)=O,-2,-3,-3,17026*
Cc1ccc(NC(=O)c2cc(=O)c3ccccc3o2)cc1,3,4,-9,21364*
COc1ccc(F)cc1CN1CCN(CC(=O)Nc2ccccc2C(=O)NC2CC2)CC1,1,-1,5,3841
CCCCCCC(C)OC(=O)c1ccccc1C(=O)O (stereo not given),1,35*,12,3516
CC(C)[C@H](NC(=O)CCn1nnc2ccccc2c1=O)C(=O)O,3,13,-1,8616
CCCCn1c(N)c(N(C)C(=O)c2ccc(Br)o2)c(=O)[nH]c1=O,0,-1,-7,3053
O=C(C[C@H]1C/C=C\CC[C@H](Cc2ccc(F)cc2)C(=O)OC[C@@H]2CCCN2C1=O)N[C@H](CO)Cc1ccccc1,0,-5,1,3634
CC1CCN(C(=O)CSc2ccc(-c3ccc(F)cc3)nn2)CC1,1,1,-1,23070*
COc1cc2ccccc2cc1C(=O)Nc1ccc(Cc2ccncc2)cc1,-1,-2,-1,21333*
NS(=O)(=O)c1ccc(CCNC(=O)c2ccccc2F)cc1,-2,-6,-1,16685*
COc1ccccc1N1CCN(c2cc(=O)n(-c3ccc(Br)cc3)c(=O)[nH]2)CC1,6,10,-2,21225*
CC(NCC(=O)Nc1cc(S(=O)(=O)N2CCOCC2)ccc1N1CCOCC1)c1ccco1 (stereo not given),0,-6,6,3346
CCOc1ccccc1OCCC(=O)OCC(=O)Nc1c(C)nn(-c2ccccc2)c1C,0,12,1,5187
O=C1C(=C2CCCCC2)SC(=S)N1Cc1ccco1,?,-2,-4,23926*
CCCOc1ccc(C(=O)N/N=C/c2ccc(-c3ccc(S(=O)(=O)Nc4ncccn4)cc3)o2)cc1,?,-9,-1,22659*
Cc1ccc2nc(N3CCN(S(=O)(=O)c4ccc5c(c4)OCCO5)CC3)c(C#N)cc2c1,14,10,8,10472
Cc1ccc(C(=O)NNC(=O)CSc2nnc(-c3ccncc3)n2C)cc1,0,0,0,16351*
SMILES,BoNT A protease,BoNT-F LC inh,Anthrax LF prot,Autofluor counter
Cc1oc(-c2ccc(Cl)cc2)nc1CS(=O)CC(=O)NCc1ccccn1 (stereo not given),-1,-3,-5,5489
CCOc1ccc(OCCOC(=O)CN2C(=O)NC3(CCCC3)C2=O)cc1,0,6,-3,6121
O=C(Nc1ccc(Cl)cc1)N1CCSc2ccccc21,1,-1,0,23243*
CCC(Sc1nc(C)cc(C)n1)C(=O)Nc1nccs1 (stereo not given),1,0,5,5907
Clc1ccc(-n2nnnc2-c2ccccc2)cc1,?,-8,2,17854*
Cc1ccc(Nc2nc3c([nH]2)c(=O)n(C)c(=O)n3C)cc1,-2,-5,-2,20196*
CCn1cc(C(C)NC(=O)COc2ccc(Cl)cc2C)c(C)n1 (stereo not given),-5,-6,-2,23870*
CCOc1ccc(Cc2nnc(SCC(N)=O)n2C)cc1,-2,-4,0,21499*
COc1cc(C(=O)NC2=NCCS2)ccc1OCc1c(C)noc1C,?,-6,0,20499*
O=S(=O)(NCC1CCCO1)c1ccccc1F (stereo not given),2,-7,13,3500

# Assay outcomes (PubChem)
